In the supplement of paper PMC6522484:
± gives the standard deviation of the averaged measurements.

Experiments:
DLD1 [1] = experiment: cell viability (CellTiter-Glo) relative to plate median (fraction of plate median); higher = more viable cells; details: 5 µM; treatment time 24 h; reporter: 7TFP
Outline: (§1)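 Luminescence, normalised well by well to the plate median, is tabulated as a mean of independent replicates. There were two replicates, run on colorectal cancer lines stably transduced with lentiviral TCF/Wnt firefly luciferase reporters and dosed with library compounds at a final 5 µM for 24 h. Readouts were firefly luciferase or CellTiterGlo on parallel plates.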

HCT116 = experiment: as above; details: 5 µM; treatment time 24 h; reporter: TCF4/Wnt
Outline: as §1

SW480 [2] = experiment: as above; details: 5 µM; treatment time 24 h; reporter: 7TFP
Outline: as §1

DLD1 [3] = experiment: TCF/Wnt firefly luciferase reporter signal relative to plate median (fraction of plate median); higher = higher Wnt reporter signal; details: 5 µM; treatment time 24 h; reporter: 7TFP
Outline: as §1

SW480 [4] = experiment: as above; details: 5 µM; treatment time 24 h; reporter: 7TFP
Outline: as §1

SMILES | cell viability (DLD1 [1]) | cell viability (HCT116) | cell viability (SW480 [2]) | TCF/Wnt firefly luciferase reporter signal (DLD1 [3]) | TCF/Wnt firefly luciferase reporter signal (SW480 [4])
C=C(C)[C@@H]1CC=C(CO)CC1 | 0.968 ± 0.1 | 0.972 ± 0.12 | 0.996 ± 0.0042 | 0.952 ± 0.016 | 0.972 ± 0.054
COC(=O)C[C@H]1C(C)(C)C(=O)[C@@H]2CC3=C(CC[C@]4(C)C3=CC(=O)O[C@H]4c3ccoc3)[C@@]1(C)C2=O | 0.96 ± 0.032 | 0.979 ± 0.058 | 0.944 ± 0.018 | 0.782 ± 0.35 | 0.954 ± 0.029
COc1cc(OC)c(C(C)=O)c(O)c1C | 0.992 ± 0.026 | 0.977 ± 0.1 | 1.045 ± 0.0071 | 0.94 ± 0.11 | 0.885 ± 0.016
CC(=O)Nc1ccc(S(=O)(=O)Nc2ccc([N+](=O)[O-])cc2)cc1 | 0.868 ± 0.03 | 0.933 ± 0.12 | 1.02 ± 0.028 | 1.1 ± 0.071 | 1.08 ± 0.042
COc1ccc(C=CC(=O)O)cc1OC | 0.993 ± 0.0099 | 1.06 ± 0.085 | 1.02 ± 0.053 | 1.12 ± 0.042 | 0.987 ± 0.033
CC(=O)O[C@@H]1CC2C(C)(C)C(=O)C3OC3[C@]2(C)C2CC[C@@]3(C)[C@H](c4ccoc4)OC(=O)C4OC43[C@@]21C (stereo not given in full) | 1.06 ± 0.014 | 1.1 ± 0.085 | 1.02 ± 0.035 | 1.02 ± 0.057 | 0.864 ± 0.078
CC(C)[C@@H]1CC[C@@H](C)CC1=O | 1.01 ± 0.033 | 1.16 ± 0.11 | 1.04 ± 0.028 | 0.906 ± 0.087 | 0.904 ± 0.037
Cc1oncc1C(=O)Nc1ccc(C(F)(F)F)cc1 | 1.05 ± 0.11 | 1.15 | 1.13 ± 0.071 | 1.14 ± 0.05 | 1.05 ± 0.11
COc1ccc(-c2oc3cc(OC)c(OC)c(OC)c3c(=O)c2OC)cc1 | 0.978 ± 0.06 | 0.918 ± 0.06 | 1.02 ± 0.021 | 1.055 ± 0.0071 | 0.917 ± 0.087
C[C@@H]1CC[C@H]2C(C(=O)O)=C[C@@H]3[C@@H](O)C(C)(C)C[C@@]132 [Pentalenic acid] | 0.966 ± 0.019 | 0.941 ± 0.016 | 1.02 ± 0.042 | 0.794 ± 0.13 | 0.98 ± 0.16
CCCN(CCC)CCc1cccc2c1CC(=O)N2 | 1.02 ± 0.059 | 1.08 ± 0.014 | 1.01 ± 0.044 | 1.18 ± 0.092 | 1.07 ± 0.028
C=CC(C1=CC(=O)C(OC)=CC1=O)c1ccc(OC)cc1 (stereo not given) | 1.06 ± 0.035 | 1.13 ± 0.085 | 1.03 ± 0.054 | 0.988 ± 0.059 | 1 ± 0.11
CC=CC(=O)N(CC)c1ccccc1C | 0.931 ± 0.093 | 1.05 ± 0.028 | 1.01 ± 0.021 | 0.953 ± 0.081 | 0.8525 ± 0.0078
Nc1c2ccccc2nc2ccccc12 | 0.942 ± 0.071 | 0.919 ± 0.11 | 1.03 ± 0.021 | 1.52 ± 0.54 | 1.01 ± 0.13
NC/C=C/C(=O)O | 1.03 ± 0.088 | 1.01 ± 0.095 | 1 ± 0.068 | 0.965 ± 0.079 | 1 ± 0.11
COC(=O)C[C@H]1C(C)(C)C(=O)[C@@H]2CC3=C4CC(=O)O[C@@H](c5ccoc5)[C@]4(C)CC[C@@H]3[C@@]1(C)C2=O | 1.01 ± 0.016 | 1.01 ± 0.014 | 1.035 ± 0.0071 | 0.924 ± 0.0028 | 1.03 ± 0.035
Cc1ccc(/C(=C\CN2CCCC2)c2ccccn2)cc1 | 0.984 ± 0.037 | 0.968 ± 0.088 | 0.945 ± 0.048 | 0.886 ± 0.064 | 0.956 ± 0.091
CC(=O)O[C@H]1CC[C@]2(C)[C@H]3CC[C@]4(C)C(=CC[C@@]5(C(=O)O)CCC(C)(C)C[C@H]54)[C@]3(C)CC[C@H]2C1(C)C [3-Acetylaleuritolic acid] | 1.01 ± 0.11 | 1.04 ± 0.11 | 1.01 ± 0.044 | 0.879 ± 0.0085 | 1.02 ± 0.06
CCCNC(=O)NS(=O)(=O)c1ccc(Cl)cc1 | 1.03 ± 0.11 | 0.991 ± 0.042 | 1.07 ± 0.2 | 0.968 ± 0.013 | 0.945 ± 0.016
CC(=O)N[C@@H](C=O)[C@@H](O)[C@H](O)[C@H](O)CO | 1.04 ± 0.021 | 1.06 ± 0.014 | 0.945 ± 0.013 | 1.18 ± 0.035 | 1.2 ± 0.057
COc1cc(O)c(C(C)=O)c(OC)c1 | 1.12 ± 0.11 | 1.03 ± 0.059 | 1.055 ± 0.0071 | 0.978 ± 0.19 | 0.983 ± 0.11
CN[C@@H]1[C@H](O)[C@H](NC)[C@H]2O[C@@]3(O)C(=O)C[C@@H](C)O[C@H]3O[C@@H]2[C@H]1O | 1.04 ± 0.08 | 1.004 ± 0.0085 | 0.978 ± 0.025 | 1.24 ± 0.18 | 1.09 ± 0.13
C[C@@H]1[C@H]2[C@H](O[C@@H]3O[C@H](CO)[C@@H](O)[C@H](O)[C@H]3O)OC=C(C(=O)O)[C@H]2C[C@@H]1O | 1.05 ± 0.035 | 1.02 ± 0.1 | 1.03 ± 0.014 | 1.07 ± 0.1 | 1.05 ± 0.078
CN1C(C)(C)CCCC1(C)C | 0.993 ± 0.0099 | 0.939 ± 0.13 | 1.02 ± 0.059 | 0.982 ± 0.011 | 1 ± 0.025
CC(C)CCC[C@@H](C)[C@H]1CC[C@H]2[C@@H]3CC(=O)[C@H]4C[C@@H](O)CC[C@]4(C)[C@H]3CC[C@]12C [5alpha-CHOLESTAN-3beta-OL-6-ONE] | 0.985 ± 0.05 | 1.01 ± 0.014 | 1.015 ± 0.0071 | 0.904 ± 0.15 | 0.874 ± 0.047
COc1cc2ccc(=O)oc2c(OC)c1OC | 1.05 ± 0.075 | 1.05 ± 0.064 | 1.025 ± 0.0071 | 0.993 ± 0.081 | 0.931 ± 0.045
COc1c2ccoc2c(OC)c2oc(=O)ccc12 | 0.95 ± 0.0099 | 0.966 ± 0.16 | 1.07 ± 0.028 | 0.982 ± 0.11 | 0.927 ± 0.017
O=C(/C=C/c1ccccc1)c1ccc(O[C@@H]2O[C@H](CO)[C@@H](O)[C@H](O)[C@H]2O)cc1O | 0.947 ± 0.022 | 0.83 ± 0.04 | 0.978 ± 0.018 | 1.02 ± 0.036 | 1.13 ± 0.057
CC(C)NCC(O)c1ccc2ccccc2c1 (stereo not given) | 0.986 ± 0.035 | 1.01 ± 0.042 | 0.977 ± 0.0042 | 0.962 ± 0.097 | 1 ± 0.069
CCCCCC[C@H]1CC[C@@](O)([C@@](C)(O)C(=O)N[C@@H]2C(=O)N3NCCC[C@@H]3C(=O)N(O)[C@@H](COC)C(=O)NCC(=O)N3NCCC[C@H]3C(=O)N(O)[C@H](C)C(=O)O[C@H]2C)OC1C (stereo not given in full) [Diperamycin] | 1.15 ± 0.099 | 1.23 ± 0.035 | 1.11 ± 0.099 | 1.06 ± 0.11 | 0.926 ± 0.0014
